Source: PubChem (National Center for Advancing Translational Sciences (NCATS))
NS1 inh: qHTS Assay for Inhibitors of Influenza NS1 Protein Function; Potency, µM (doses to about 46.1 µM), for the others: at the top dose activity, positive = more growth; 0.4% of 270,000 active; AID 2326, 2010; calls by dose curve; further: potency means the concentration at half of the fitted maximal effect; actives are rising curves; nearly all actives have a fitted effect of over 50% in size
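Read-out: OD600 growth recovery of NS1-expressing budding yeast. Cells grown overnight at 30C in -URA glucose medium, washed, resuspended and diluted 1:100 in 2% galactose assay medium, pH 6.0. Same strain lacking NS1 served as positive control.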
AmpC inh detg: qHTS Inhibitors of AmpC Beta-Lactamase (assay with detergent) | 0.041% of 370,000 active | Potency, µM (titrated, usually from 114 µM), for the others: at the highest dose activity change, negative = inhibition, actives largely listed as inhibitors | AmpC hydrolysis of nitrocefin, absorbance 480 nm, 0.01% Triton | AID 485294, 2010;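 further: potency means the concentration at half of the fitted maximal effect; 0% = no-compound wells and -100% = no-enzyme wells; nearly all actives have a fitted effect of over 25% in size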
Target sequence (P00811 whole entry, looked up): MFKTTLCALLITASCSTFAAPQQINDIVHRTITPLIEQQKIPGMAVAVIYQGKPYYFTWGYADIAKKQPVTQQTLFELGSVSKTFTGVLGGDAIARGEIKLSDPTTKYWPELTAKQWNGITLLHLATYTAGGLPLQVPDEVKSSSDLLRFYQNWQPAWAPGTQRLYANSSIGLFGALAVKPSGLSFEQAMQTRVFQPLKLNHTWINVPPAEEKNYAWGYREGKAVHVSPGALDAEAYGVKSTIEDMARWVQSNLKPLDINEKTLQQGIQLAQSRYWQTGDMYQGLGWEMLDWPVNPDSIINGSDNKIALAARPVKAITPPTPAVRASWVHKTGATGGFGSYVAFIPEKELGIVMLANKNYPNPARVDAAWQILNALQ
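AmpC (5.3 nM in the dispensed reagent) in 20 mM phosphate pH 7.0 with 0.01% (detergent screen) or 0.0001% Triton X-100 was preincubated with compounds for 15 min at room temperature. Nitrocefin was then added from an 800 uM solution, and hydrolysis was followed at 480 nm.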
AmpC no deterg: qHTS Inhibitors of AmpC Beta-Lactamase (assay without detergent) | AmpC nitrocefin hydrolysis, absorbance 480 nm, 0.0001% Triton | 0.52% of 330,000 active | Potency, µM (series often up to 57.1 µM), inactives show at the highest dose activity change, negative = inhibition, actives largely listed as inhibitors;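 further: potency means the concentration at half of the fitted maximal effect; plate controls were no compound for no effect and no enzyme for full effect; nearly all actives have a fitted effect of over 20% in size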
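20 mM phosphate pH 7.0 + 0.01% (detergent screen) or 0.0001% Triton X-100; 5.3 nM AmpC reagent; cpd preinc 15 min RT; nitrocefin (800 uM stock) to start; A480 q20 s × 4 min; Activity was normalised to no-enzyme and no-compound control wells.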
Shiga inhibitor: A qHTS for Small Molecule Inhibitors of Shiga Toxin | Vero cells, Shiga toxin protein synthesis inhibition reporter | inhibition, % at 38.7 µM | 9.2% of 290,000 active; in the data active means inhibition mostly above about 28%, no sharp cut-off; inactive means mostly below about 43%; further: 0% is about no effect
Cycloheximide cs: Cycloheximide Counterscreen for Small Molecule Inhibitors of Shiga Toxin; max response, %; AID 2314, 2010; 12% of 300,000 active; cell reporter, cycloheximide protein synthesis inhibition counterscreen; in the data active means max response mostly above about 13%, no sharp cut-off; inactive means mostly below about 14%; further: read at 38.3 µM for the half of the compounds with a filed dose; 0% is about no effect
* hit, by the source's call; ? = inconclusive; / = no result shown; ! = a repeat was not active. Many of the other results were omitted from the sample, so hits are more common in it than they were. Unless noted, the call rests on the fitted dose curve; in most records, active means well fitted curve in the direction sought with a large enough effect; inconclusive means small, poorly fitted or top-dose-only effect, or another doubt; inactive means no such curve, though single readings can be large; an effect the other way counts as inactive or inconclusive.

SMILES	NS1 inh	AmpC inh detg	AmpC no deterg	Shiga inhibitor	Cycloheximide cs
O=C(O)CCn1cc(/C=C2\NC(=S)N(c3ccccc3)C2=O)c(-c2ccc(Br)cc2)n1	/	-3%	-5%	-5	9
Cc1ccc(NC(=O)c2ccc(CSc3ccccn3)cc2)cc1	1%	-14%	-25%	82*	31*
C=CCOc1ccc2c(OC)c3ccoc3nc2c1OC	-20%	-2%	-2%	39*	26*
CC1CCCN(c2nc(-c3cccnc3)nc3scc(-c4ccccc4)c23)C1 (stereo not given)	-32%	9%	-5%	51*	21*
COc1ccc(/C=N/n2cc(-c3ccccc3)nc2N)cc1	4%	2%	-42%	43*	28*
CCOc1ccc(NC(=O)c2ccc3snnc3c2)cc1	-3%	1%	-41%	43*	26
COc1cc(OC)c(NS(=O)(=O)c2cc(Br)cnc2N)cc1Cl	-7%	-1%	-3%	-8	-3
COc1ccc(NC(=O)/C(C#N)=C/c2cccnc2)c(OC)c1	6%	?	13%	-11	-3
COc1ccc(C(=O)N/N=C/c2sc3ccccc3c2O)cc1	-25%	-1%	-25%	116*	40*
CC(C)OC(C)C	/	/	/	-11	-6
Cc1ccc(Cl)cc1N1CCN(c2ncnc3c2nc2n3CCCC2)CC1	/	20%	/	/	/
O=C(CSc1nnnn1-c1ccccc1)c1ccc(O)cc1O	1%	1%	-42%	50	14*
N#Cc1ccc(-c2cccnc2)nc1SCC(=O)c1ccccc1	1%	-9%	34%	82*	37*
O=C(CCCCCN1C(=O)CCC1=O)Nc1ccc2c(c1)OCO2	1%	-9%	-8%	17	9
CCC(C)(C)C1CCC(=NNC(=S)Nc2ccccc2)CC1 (stereo not given)	/	4%	-31%	6	3
O=C(NCc1ccccc1Cl)C1CCN(C(=O)c2ccco2)CC1	-7%	5%	2%	-11	2
CN(C)c1ccc(-c2nnc(SCC3CCCO3)n2C)cc1 (stereo not given)	-2%	-7%	20%	80*	44*
COc1cccc(OCC(=O)N2CCN(C)CC2)c1	6%	-14%	-10%	53*	35*
c1csc(-c2nnc(Cc3cccc4ccccc34)o2)c1	0%	1%	-24%	29	17*
COc1ccc(/C=C/C(=O)NC(=S)N2CCSCC2)cc1	/	-2%	-22%	49	37*
CC/C(=N\NC(=S)Nc1ccccc1)c1c(O)[nH]c(=O)[nH]c1=O	0%	-8%	-43%	32*	29*
COc1cc(OC)c(C(=O)Nc2cccc3ccccc23)cc1OC	7%	-13%	89%	/	21*
CC(=O)c1sc(N/N=C/c2cccc([N+](=O)[O-])c2)nc1C	?	-1%	-29%	33	2
CCOC(=O)N1CCC(Nc2cc(C)nc3c(-c4ccccc4OC)c(C)nn23)CC1	-67%	-13%	28µM*	-4	-2
O=c1ccnc(SCCc2ccccc2)[nH]1	-12%	-8%	-11%	10	5
SMILES	NS1 inh	AmpC inh detg	AmpC no deterg	Shiga inhibitor	Cycloheximide cs
CC1CN(c2ccc(Cl)cc2)c2nc3c(c(=O)n(CC(=O)O)c(=O)n3C)n2C1 (stereo not given)	/	-2%	/	/	/
Cc1ccc2nc(Cc3ccc(N)cc3)[nH]c2c1	-7%	?	-23%	75*	20*
CC(=O)c1cccc(NC(=O)C2CCCC2)c1	-4%	?	-9%	-18	2
O=C(Nc1ccccc1Br)C1CC(=O)N(c2ccc3c4c(cccc24)CC3)C1 (stereo not given)	-3%	?	11%	-5	0
CCNC(=O)NC(=O)COC(=O)c1ccccc1SCC(=O)NC(=O)NCC	-63%	-6%	-5%	68	63*
Brc1ccc2nc(-c3cccs3)c(NCC3CCCO3)n2c1 (stereo not given)	-10%	4%	-30%	56*	32*
Cc1ccc(NC(=O)c2ccc(COc3ccccc3)o2)nc1	-26%	-4%	-15%	55*	26*
COc1cccc(N2CCN(C(=O)c3ccc(CSc4nc5ccncc5[nH]4)cc3)CC2)c1	26%	?	-34%	-8	-2
CC(=O)c1ccc(NC(=O)NC2CCCCCCC2)cc1	-24%	-6%	-59%	95*	39*
Cc1cc(NC(=O)CSCC(=O)Nc2nc3ccc(F)cc3s2)no1	/	-4%	-18%	/	/
COc1cc(OC)cc(C(=O)O/N=C(\N)c2cccc(C)c2)c1	-7%	-4%	-17%	44	13
COc1ccc(CCN2CC(C(=O)N3CCN(C(C)=O)CC3)CCC2=O)cc1 (stereo not given)	5%	-5%	-4%	-5	3
CCOc1ccc(NC(=O)c2oc3ccccc3c2NC(=O)C2CCCCC2)cc1	/	7%	/	/	/
CC(=O)c1cccc(NC(=O)Cc2noc3ccccc23)c1	/	15%	/	/	/
c1ccc(Nc2ccc(Nc3ccccc3)cc2)cc1	/	0%	-20%	/	/
N/C(=N\O)c1ccccc1-n1cccc1	/	-13%	-12%	-6	-2
Cc1ccc(NC(=S)NC(C)(C)C)c([N+](=O)[O-])c1	-5%	11%	-25%	25	26*
CN(C(=O)c1ccc(OC2CCN(Cc3ccccn3)CC2)cc1)C1CCCCC1	4%	1%	86%	22	21*
N/C(=N\OC(=O)CCc1ccccc1)c1ccc(Br)cc1	-3%	4%	-10%	71*	38*
Cc1cccc(/C=N/N2CCN(c3ccccc3)CC2)c1	11%	-10%	-1%	73*	42*
Cc1ccc(NC(=O)Cn2c(=O)n(Cc3ccc4c(c3)OCO4)c(=O)c3ccccc32)c(C)c1	/	19%	/	/	/
C/C(CC(=O)Nc1ccccn1)=N\NC(=O)c1ccccc1O	-47%	4%	-30%	68*	52*
O=C(NCc1ccccc1F)C(c1ccccc1)c1ccccc1	1%	?	-19%	10	9
CCN(CC)CCN(C)C(=O)CCc1nnc(-c2ccc(C)s2)o1	12%	5%	0%	34*	22*
CCCc1cc(C(=O)NCc2ccc(OC)cc2)no1	-50%	2%	-3%	77*	21*
SMILES	NS1 inh	AmpC inh detg	AmpC no deterg	Shiga inhibitor	Cycloheximide cs
CC1(CC(=O)N/N=C/c2ccc(-c3ccc(C(=O)O)cc3)o2)OCCO1	7%	-12%	-18%	20	21
O=C(/C=C/c1ccco1)NCc1ccco1	2%	9%	-15%	-3	-2
Cc1cccc(NC(=O)Cc2noc3ccccc23)c1C	2%	-12%	-6%	34*	22
Brc1ccc(-c2nc(-c3ccncc3)no2)o1	6%	-1%	-8%	64*	24*
Cc1ccc(NC(=O)Cn2ncc3c4ccccc4n(Cc4ccccc4)c3c2=O)cc1Cl	/	9%	/	/	/
Cc1ccc(O)c(-c2cc(-c3ccccc3C)[nH]n2)c1	-147%	-2%	-11%	33*	-2
CN(C)CCCNC(=O)c1ccc(/C=N/O)nc1	-10%	-3%	12%	71	36*
